From PubChem BioAssay

Tests used:
[1] = system: Human papillomavirus type 1a protein E7 (residues 44-93); experiment: small molecules binding HPV E7 44-93 – biochemical, small-molecule microarray, residues 44-93, 635 nm fluorescence, primary screen (AID 1108); conditions: fluorescence 635 nm, higher = more signal;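 also: E7 fragment applied at 1 µg/mL in TBST for 1 h at 4 C; score combines spot fluorescence with its signal to noise ratio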
[2] = hepatitis C replication reporter changes, two-sided – Huh7 cells, luciferase reporter, HCV replication inhibitor project, primary screen (AID 1109); conditions: Huh7 HCV replicon luciferase reporter, 48 h; higher = more signal;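 also: huh7 hepatoma cells harbouring a luciferase neomycin HCV replicon reporter; luciferase luminescence as measure of HCV replicon replication; test concentration not given here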
[3] = target: Left-right determination factor 2 (Homo sapiens) (UniProt O00292); experiment: small molecules binding LEFTY2 protein – biochemical, small-molecule microarray, 635 nm fluorescence scan, primary screen (AID 1110); conditions: higher = more signal
[4] = target: Calmodulin-1 (Homo sapiens) (UniProt P0DP23); experiment: small molecules binding calmodulin-1 with EGTA – biochemical, small-molecule microarray, Cy5-labelled CALM1, profiling panel (AID 1111); conditions: Cy5-CALM1 binding fluorescence, higher = more signal;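 also: labelled calmodulin applied in Tris saline Tween buffer holding calcium plus EGTA and DTT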
[5] = target: Calmodulin-1 (Homo sapiens) (UniProt P0DP23); experiment: small molecules binding Ca-loaded calmodulin-1 – biochemical, small-molecule microarray, Cy5-labelled CALM1, plus calcium, artefact control for SMM control-protein annotation, profiling panel (AID 1112); conditions: Cy5-CALM1 binding fluorescence, higher = more signal;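 also: score merges spot fluorescence with signal to noise from triplicate slides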
[6] = probe aWnt5a binding to arrayed compounds – biochemical, biotinylated probe, 635/667 nm fluorescence, primary screen (AID 1113); conditions: small-molecule microarray, higher = more signal;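 also: score merges 667 nm fluorescence intensity with signal-to-noise per printed feature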
[7] = probe aShh binding to arrayed compounds – biochemical, biotinylated probe, 635/667 nm fluorescence, primary screen (AID 1114); conditions: small-molecule microarray, higher = more signal;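 also: probe is biotin-labelled aShh protein from a stem cell growth factor screen; measures binding of labelled protein to compounds printed on the slide; score merges feature fluorescence at 667 nm with signal-to-noise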
[8] = probe aNog binding to arrayed compounds – biochemical, biotinylated probe, 635/667 nm fluorescence, primary screen (AID 1115); conditions: small-molecule microarray, higher = more signal;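 also: probe is biotinylated aNog protein used at 0.15 µg/mL for 1 h at 4 C; z-score combines 667 nm fluorescence of each spot with its signal to noise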
[9] = target: Torsin-1A-interacting protein 1 (Homo sapiens) (UniProt Q5JTV8); experiment: compound microarray binding of lysate hLAP1 – cell lysate, small-molecule microarray, COS7 lysate, 635/667 nm fluorescence, primary screen (AID 1116); conditions: 635 nm fluorescence, higher = more signal
[10] = target: Alpha-bungarotoxin (Bungarus multicinctus) (UniProt P60615); experiment: compounds binding labelled alpha-BTX control protein – biochemical, small-molecule microarray, Alexa647 label, 635/667 nm fluorescence, artefact control for SMM control protein annotation, profiling panel (AID 1117); conditions: alpha-BTX-A647 binding fluorescence, higher = more signal
Alpha-bungarotoxin (Bungarus multicinctus), sequence (P60615 whole entry, looked up): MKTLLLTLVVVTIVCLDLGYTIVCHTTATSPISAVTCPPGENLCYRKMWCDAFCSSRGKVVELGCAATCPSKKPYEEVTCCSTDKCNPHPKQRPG

Left-right determination factor 2 (Homo sapiens), sequence (O00292 whole entry, looked up): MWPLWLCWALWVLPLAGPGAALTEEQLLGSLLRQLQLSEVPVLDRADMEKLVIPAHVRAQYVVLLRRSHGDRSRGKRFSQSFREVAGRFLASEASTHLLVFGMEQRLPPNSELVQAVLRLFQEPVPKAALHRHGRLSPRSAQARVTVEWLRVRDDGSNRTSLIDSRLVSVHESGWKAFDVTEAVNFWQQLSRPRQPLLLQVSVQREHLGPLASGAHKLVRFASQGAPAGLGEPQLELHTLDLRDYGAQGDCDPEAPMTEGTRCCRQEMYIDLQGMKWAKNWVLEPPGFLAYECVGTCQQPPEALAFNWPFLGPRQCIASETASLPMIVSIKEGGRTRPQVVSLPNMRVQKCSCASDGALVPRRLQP
Torsin-1A-interacting protein 1 (Homo sapiens), sequence (Q5JTV8 whole entry, looked up): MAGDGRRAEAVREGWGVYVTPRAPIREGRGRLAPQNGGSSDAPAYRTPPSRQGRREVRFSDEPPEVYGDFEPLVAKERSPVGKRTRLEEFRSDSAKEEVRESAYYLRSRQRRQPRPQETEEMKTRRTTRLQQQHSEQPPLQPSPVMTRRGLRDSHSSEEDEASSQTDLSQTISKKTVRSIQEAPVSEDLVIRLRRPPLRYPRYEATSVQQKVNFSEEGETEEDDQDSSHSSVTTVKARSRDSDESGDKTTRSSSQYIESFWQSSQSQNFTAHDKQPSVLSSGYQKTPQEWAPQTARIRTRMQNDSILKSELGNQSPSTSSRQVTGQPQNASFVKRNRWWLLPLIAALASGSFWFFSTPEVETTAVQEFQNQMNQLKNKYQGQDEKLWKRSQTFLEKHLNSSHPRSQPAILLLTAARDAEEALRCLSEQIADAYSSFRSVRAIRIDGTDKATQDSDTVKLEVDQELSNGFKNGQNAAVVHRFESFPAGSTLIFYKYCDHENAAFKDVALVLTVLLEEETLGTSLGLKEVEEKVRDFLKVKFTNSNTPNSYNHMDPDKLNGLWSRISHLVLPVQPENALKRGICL

| Compound | composite z-score [1] | z-score [2] | composite z-score [3] | composite z-score [4] | composite z-score [5] | composite z-score [6] | composite z-score [7] | composite z-score [8] | composite z-score [9] | composite z-score [10] |
| --- | --- | --- | --- | --- | --- | --- | --- | --- | --- | --- |
| COC(=O)[C@@]1(Cc2ccc(F)cc2)[C@H]2c3cc(C(=O)N(C)C)n(Cc4cc(C)n(C)n4)c3C[C@H]2CN1C(=O)c1ccccc1 | 0.923 | 0.107 | -0.476 | 2.43 | 0.669 | 0.418 | -0.0324 | 1.82 | 2.58 | 0.42 |
| O=C1[C@@]23C=C(Br)[C@H](C[C@@H]2COC3)[C@]12CO2 | -2.09 | -1.96 | -1.16 | -1.01 | -1.25 | 0.0388 | -0.234 | 0.0256 | -0.0722 | -1.5 |
| [N-]=[N+]=Nc1ccccc1[C@H]1OC(c2ccc(OCCCO)cc2)=N[C@@]1(CCS(=O)(=O)c1ccccc1)C(=O)NCc1ccccc1 | 1.46 | -0.242 | 0.565 | 0.937 | 0.338 | 0.153 | 0.0723 | -0.487 | 1.06 | 0.785 |
| COc1ccc(CCNC(=O)[C@@]2(c3ccc([N+](=O)[O-])cc3)CC(=O)N(CC34CC5CC(CC(C5)C3)C4)[C@@H]2c2ccc(CO)cc2I)cc1 | 1.38 | -3.41 | 0.261 | 0.408 | -0.266 | -0.0643 | -0.312 | 0.769 | 0.757 | 0.962 |
| COCCOC(=O)N1C(=O)[C@@]2(c3ccccc31)[C@H](c1ccc(OCCO)cc1)N1[C@H](c3ccccc3)[C@H](c3ccccc3)OC(=O)[C@H]1[C@@H]2C(=O)N1CCc2cc(OC)c(OC)cc2C1 | 1.16 | -2.15 | 1.03 | 1.2 | 0.0721 | -0.001 | 0.0141 | 0.603 | 0.977 | 2.23 |
| CCOC(=O)C1=CCC(c2ccc(F)cc2)N(S(=O)(=O)c2ccc(C)cc2)C1 (stereo not given) | 0.683 | -1.81 | 0.105 | 0.0017 | 0.0535 | -0.184 | -0.167 | -0.494 | 0.612 | 0.25 |
| COc1ccc(CCNC(=O)[C@@]2(C)c3ccccc3C(=O)N(c3ccc(C)cn3)[C@H]2c2ccc(CO)cc2)cc1 | -0.992 | -0.583 | -0.839 | -0.4 | -0.141 | -0.096 | 1.9 | -0.118 | 0.56 | -0.438 |
| COCCOC(=O)N1C(=O)[C@@]2(c3ccccc31)[C@H](C(N)=O)[C@H]1C(=O)O[C@H](c3ccccc3)[C@H](c3ccccc3)N1[C@@H]2c1ccc(O)cc1 | 1.37 | -0.328 | 0.113 | 0.0186 | -0.346 | -0.199 | -0.0769 | -0.334 | -0.602 | -0.364 |
| COC(=O)[C@@]1(Cc2ccc(OC)cc2)[C@H]2c3cc(C(=O)N4CCCC4)n(CCSCCO)c3C[C@H]2CN1C(=O)c1ccccc1 | 1.37 | -1.48 | -0.641 | 1.66 | 0.644 | 0.151 | 0.0039 | 2.04 | 1.01 | 1.22 |
| C#CCN1[C@@H](Cc2ccc(O)cc2)C(=O)O[C@H](Cc2ccccc2)[C@@H]1/C=C/C1CC1 | -0.513 | -3.22 | 0.207 | -0.458 | -0.587 | -0.18 | 0.163 | -0.113 | -0.188 | 0.0577 |
| NCCCCCNC(=O)[C@H]1C[C@H]2C(=O)N[C@@H](Cc3ccccc3)C(=O)N2[C@H]1c1cccc(OCCO)c1 | 0.509 | -0.82 | 0.115 | 1.85 | 1.06 | 0.0328 | 0.246 | 0.296 | 2.09 | 2.07 |
| CCCCCCc1nc(-c2ccc(-c3ccc(Cl)c(Cl)c3)o2)c(C)c2c1[Si](C(C)C)(C(C)C)OC2 | -0.121 | -1.46 | -0.127 | 0.18 | 0.45 | -0.124 | -0.123 | -0.124 | -0.196 | 0.354 |
| CCCCC(=C=CC[C@@H](O)c1ccc(CO)o1)CCO | 0.378 | -0.379 | 0.38 | -0.111 | -0.641 | -0.0462 | 0.365 | -0.158 | 0.148 | -0.168 |
| C#CCN(C/C=C/c1ccccc1)[C@H](CO)c1ccccc1 | -0.414 | -1.74 | 0.171 | -0.653 | -0.472 | -0.0919 | -0.262 | -0.326 | -0.0349 | -0.0338 |
